Among all 60,000 compounds or so, about 370 (0.62%) were called active. Cut-off read from the data, not from the text of the source: active = inhibition above about 17%; inactive = the rest. The entries come from a sample that favours actives as a whole.
What follows are molecules tested against Mitogen-activated protein kinase 10 (Homo sapiens) (UniProt P53779) (assay: inhibition of human JNK3 enzyme – biochemical, purified enzyme, primary screen (AID 746;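 note: 0% = DMSO and 100% = reference inhibitor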)). Settings: purified JNK3 kinase activity, HTS; at 8 µM; stronger effect = higher value.
Sequence of Mitogen-activated protein kinase 10 (Homo sapiens) (P53779 whole entry, looked up): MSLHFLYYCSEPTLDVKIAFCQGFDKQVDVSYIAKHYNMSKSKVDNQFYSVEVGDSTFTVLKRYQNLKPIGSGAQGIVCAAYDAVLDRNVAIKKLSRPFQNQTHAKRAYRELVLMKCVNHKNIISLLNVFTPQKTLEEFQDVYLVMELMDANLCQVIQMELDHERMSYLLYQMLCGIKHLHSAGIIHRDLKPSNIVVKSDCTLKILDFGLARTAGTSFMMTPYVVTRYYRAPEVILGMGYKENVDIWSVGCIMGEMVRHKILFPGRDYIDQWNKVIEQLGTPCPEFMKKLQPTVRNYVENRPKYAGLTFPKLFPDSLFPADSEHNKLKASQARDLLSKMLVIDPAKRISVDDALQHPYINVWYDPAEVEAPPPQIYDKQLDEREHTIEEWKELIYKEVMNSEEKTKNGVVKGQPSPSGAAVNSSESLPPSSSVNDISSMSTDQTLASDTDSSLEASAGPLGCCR

inhibition, inactive:
FC(F)(F)c1cc(-c2ccco2)nc(N2CCOCC2)n1 2.31%, O=C(C1CCN(c2nnc(-n3cccc3)s2)CC1)N1CCc2ccccc2C1 -2.74%, CSc1nsc(SC)c1NC(=O)OC1CCCCC1 -12%, Cc1ccc(Oc2ccc(N)cc2)cc1 6.53%, CCOC(=O)C1CCN(C(=O)Nc2ccc(Cl)cc2)CC1 3.13%, CCN1CCN(C(=O)CN(C)S(=O)(=O)c2ccc(OC)cc2)CC1 -5.84%, CCCCOc1ccc(C(=O)NCc2ccco2)cc1 0.41%, C=CCNc1nnc(SCC(=O)N2CCCCC2)c2ccccc12 -2.85%, Fc1c(F)c(C(F)(F)F)c(F)c(F)c1N1CCN(c2ccc3nnc(C(F)(F)F)n3n2)CC1 -2.37%, COc1cccc(OC)c1C(=O)Nc1nnc(C(C)C)s1 -2.05%, COc1ccc(NC(=O)c2c(SC)nsc2SC)cc1 -3.4%, Cc1ccc(C(=O)COc2cccc(NC(=O)c3ccco3)c2)cc1 0.83%, COc1ccc(OC)c(C2N(c3ccccn3)C(=O)C3CCCN32)c1 (stereo not drawn) 1.09%, O=C(OC(C(=O)NC1CCCC1)c1ccc(F)cc1)c1ccno1 (stereo not drawn) -3.98%, CCC(C)NC(=O)N[C@@H](CCSC)C(=O)O (stereo partly drawn) 1.22%, CC(C)Cc1cc(C(=O)Nc2cc(Br)ccc2O)no1 -4.9%, O=C(O)Cc1ccc(NC(=O)C2CCCCC2C(=O)O)cc1 (stereo not drawn) 3.04%, Cc1c(C(=O)NCC2CCCO2)sc2nc(-c3ccccc3)cn12 (stereo not drawn) -3.26%, COC(=O)c1[nH]c2ccccc2c1NS(=O)(=O)c1ccc(OC)cc1OC 2.86%, O=C(CCN1C(=O)c2ccccc2C1=O)Nc1ccncc1 0.63%, CCOc1ccc(C(=O)Nc2ccncc2)cc1 0.07%, Cc1cc(C(=O)O)c(S(C)(=O)=O)s1 0.82%, O=C(COc1ccccc1)NCCc1nc2ccccc2[nH]1 5.21%, CCOC(=O)c1ccccc1NC(=O)CC1Nc2ccccc2NC1=O (stereo not drawn) -0.55%, O=C(O)c1cccc2c1C(=O)N(C1CCCCC1)C2 -0.07%, CCN(CC)P(=O)(/C(Cl)=C\Nc1c(C)n(C)n(-c2ccccc2)c1=O)N(CC)CC 4.4%, COc1ccccc1-n1cnc2cc(NS(=O)(=O)c3ccccc3)ccc21 4.48%

inhibition, active:
CCCN1Cc2cccc(C(=O)NCc3ccccc3)c2C1=O 19.8%

Reference: PubChem BioAssay AID746 (The Scripps Research Institute Molecular Screening Center, 2007)
